According to PubChem BioAssay (Tox21):
Results filed as inconclusive are left out. The source made the active and inactive calls. Calls follow the shape of the dose curve; as a rule, active = well fitted curve in the direction sought with a large enough effect in the repeat runs; inconclusive = weak or mixed curves; inactive = no such curve, though single readings can be large; an effect the other way counts as inactive or inconclusive.

Key:
[1] = qHTS RealTime-Glo MT Cell Viability Assay in HepG2 cells - 24 hour (AID 1224867); also: nearly all actives have a fitted effect of over 50% in size
Method in brief: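 HepG2 cells were seeded at 600 cells/well together with NanoLuc luciferase and a cell-permeant prosubstrate, preincubated 5 h at 37 C/5% CO2, then pin-dosed with compounds in DMSO. Nonlytic luminescence from viable cells was read at each time point.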

[2] = qHTS RealTime-Glo MT Cell Viability Assay in HEK293 cells - 32 hour (AID 1224868); also: top concentration of the series differs between compounds; nearly all actives have a fitted effect of over 50% in size
Method in brief: (§1)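 HEK293 cells were seeded at 600 cells/well together with NanoLuc luciferase and cell-permeant prosubstrate, preincubated 5 h at 37 C/5% CO2, then given compound in DMSO by pintool. Luminescence from viable-cell prosubstrate reduction was read repeatedly over 40 h.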

[3] = A CellTox Green Cytotoxicity Assay to monitor cytotoxicity in HEK293 cells - 0 hour (AID 1224869); also: nearly all actives have a fitted effect of over 50% in size
Method in brief: (§2)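 HEK293 cells, 600/well, were preincubated 5 hours and then exposed to compounds at 37 C for up to 40 hours. A cell-impermeant cyanine dye staining dead-cell DNA was read by fluorescence at 0, 8, 16, 24, 32 and 40 h time points.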

[4] = qHTS RealTime-Glo MT Cell Viability Assay in HepG2 cells - 40 hour (AID 1224870); also: nearly all actives have a fitted effect of over 50% in size
Method in brief: (§3)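 HepG2 cells (600/well) mixed with RealTime-Glo MT reagent, settled 5 h at 37 C/5% CO2 before compound addition. Nonlytic NanoLuc luminescence from viable-cell prosubstrate reduction read repeatedly during 40 h treatment at 37 C.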

[5] = A CellTox Green Cytotoxicity Assay to monitor cytotoxicity in HEK293 cells - 40 hour (AID 1224871); also: nearly all actives have a fitted effect of over 45% in size
Method in brief: as §2

[6] = qHTS RealTime-Glo MT Cell Viability Assay in HEK293 cells - 16 hour (AID 1224872)
Method in brief: as §1

[7] = qHTS RealTime-Glo MT Cell Viability Assay in HEK293 cells - 40 hour (AID 1224874); conditions: RealTime-Glo luminescence, stronger effect = lower value; also: nearly all actives have a fitted effect of over 50% in size
Method in brief: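 600 cells/well were plated with the nonlytic NanoLuc/prosubstrate reagent, pre-incubated 5 h, then given 23 nL of compound in DMSO. Incubation at 37 C for 40 h, with luminescence from viable-cell-reduced substrate read repeatedly from 0 h.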

[8] = A CellTox Green Cytotoxicity Assay to monitor cytotoxicity in HEK293 cells - 24 hour (AID 1224875); also: series mostly up to about 77 µM; nearly all actives have a fitted effect of over 45% in size
Method in brief: as §2

[9] = A CellTox Green Cytotoxicity Assay to monitor cytotoxicity in HepG2 cells - 16 hour (AID 1224876); also: nearly all actives have a fitted effect of over 45% in size
Method in brief: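 HepG2 cells, 600/well, preincubated 5 h with CellTox Green dye, then exposed to Tox21 compounds in DMSO at 37 C for up to 40 h. Dead-cell DNA fluorescence read at the indicated time point.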

[10] = qHTS RealTime-Glo MT Cell Viability Assay in HepG2 cells - 8 hour (AID 1224873); also: nearly all actives have a fitted effect of over 55% in size
Method in brief: as §3
% is scaled to controls: 0 for no effect and ±100 for the full control effect.

CC(=O)OC/C=C(/C)CCC=C(C)C
inactive: outcome [1] | outcome [2] | outcome [3] | outcome [4] | Potency [5] | outcome [6] | max response [7] -1.6% | Potency [8] | Potency [9]

O=S(=O)(O)c1ccc(Cl)cc1
inactive: outcome [1] | outcome [2] | outcome [3] | outcome [4] | Potency [5] | outcome [6] | outcome [10] | Potency [8] | Potency [9]

CCCCCCCC(=O)N(C)C
inactive: outcome [1] | outcome [2] | outcome [3] | outcome [4] | Potency [5] | outcome [6] | max response [7] 4.49% | Potency [8]

O=C(c1ccccc1)c1cccc(O)c1
inactive: outcome [1] | outcome [2] | outcome [3] | outcome [4] | Potency [5] | outcome [6] | outcome [10] | Potency [8] | Potency [9]

COc1ccc(Cl)cc1C
inactive: outcome [1] | outcome [2] | outcome [3] | outcome [4] | Potency [5] | outcome [10] | Potency [8] | Potency [9]

O=S(=O)(O)CC(O)CCl (stereo not drawn)
inactive: outcome [1] | outcome [2] | outcome [3] | outcome [4] | Potency [5] | outcome [6] | Potency [8] | Potency [9]

CCCCCC(CC)OC(=O)CCCOc1ccc(Cl)cc1Cl (stereo not drawn)
inactive: outcome [1] | outcome [2] | outcome [3] | outcome [4] | Potency [5] | outcome [6] | max response [7] 2.48% | Potency [8] | Potency [9]

CC(C)(Sc1cc(C(C)(C)C)c(O)c(C(C)(C)C)c1)Sc1cc(C(C)(C)C)c(O)c(C(C)(C)C)c1
inactive: outcome [1] | outcome [2] | outcome [3] | outcome [4] | Potency [5] | outcome [6] | max response [7] 3.52% | Potency [8] | Potency [9]

CCC(C)c1nccnc1OC (stereo not drawn)
inactive: outcome [1] | outcome [2] | outcome [3] | outcome [4] | Potency [5] | outcome [6] | max response [7] 1.32% | Potency [8] | Potency [9]

CC(=O)SCC(CC(=O)c1ccc(C)cc1)C(=O)O (stereo not drawn)
inactive: outcome [1] | outcome [2] | outcome [3] | outcome [4] | Potency [5] | outcome [6] | Potency [8] | Potency [9]

COc1cc(NS(=O)(=O)c2ccc(N)cc2)ncn1
inactive: outcome [1] | outcome [2] | outcome [3] | outcome [4] | Potency [5] | outcome [6] | max response [7] 7.65% | Potency [8] | Potency [9]

CCCCCCCCCCCCCCBr
inactive: outcome [1] | outcome [2] | outcome [3] | outcome [4] | Potency [5] | outcome [6] | max response [7] -1.85% | Potency [8] | Potency [9]

CC(C)C(=O)Nc1cccc(C2CN3CCSC3=N2)c1 (stereo not drawn)
inactive: outcome [1] | outcome [2] | outcome [3] | outcome [4] | outcome [6] | outcome [10] | max response [7] 0.0338% | Potency [8] | Potency [9]

CCCCCCC(O)CO (stereo not drawn)
inactive: outcome [1] | outcome [2] | outcome [3] | outcome [4] | Potency [5] | outcome [6] | Potency [8] | Potency [9]

COC(C)(C)CC(C)=O
inactive: outcome [1] | outcome [2] | outcome [3] | outcome [4] | Potency [5] | outcome [6] | max response [7] 1.4% | Potency [8] | Potency [9]

CCCCN=C(N)N=C(N)N
inactive: outcome [1] | outcome [2] | outcome [3] | outcome [4] | Potency [5] | outcome [6] | outcome [10] | Potency [8] | Potency [9]

O=P(O)(O)C(O)(Cc1cccnc1)P(=O)(O)O
inactive: outcome [1] | outcome [2] | outcome [3] | outcome [4] | outcome [6] | outcome [10] | Potency [8] | Potency [9]

CC(C)C(C)C
inactive: outcome [1] | outcome [2] | outcome [3] | outcome [4] | outcome [6] | Potency [8] | Potency [9]

CC(C)(O)CCCC1=CCC(C=O)CC1 (stereo not drawn)
inactive: outcome [1] | outcome [2] | outcome [3] | outcome [4] | outcome [6] | outcome [10] | max response [7] -16% | Potency [8] | Potency [9]

CCCCOCCCC
inactive: outcome [1] | outcome [2] | outcome [3] | outcome [4] | outcome [6] | outcome [10] | max response [7] 8.08% | Potency [9]

BrCCOc1ccccc1
inactive: outcome [1] | outcome [2] | outcome [3] | outcome [4] | outcome [6] | outcome [10] | max response [7] -4.49% | Potency [8] | Potency [9]

CCCCCCCCCCCC(C)=O
inactive: outcome [1] | outcome [2] | outcome [3] | outcome [4] | outcome [6] | max response [7] 0.63% | Potency [8] | Potency [9]
